Assay outcomes from PubChem.
Only some compounds are listed: those with a hit (about 9.2% of all), similar ones and a draw of the others.
HPGD inh = blocks human HPGD enzyme activity. Potency, µM, without a hit: at the top dose activity change, negative = inhibition, usual class: inhibitors. purified HPGD, NADH fluorescence kinetic, PGE2 substrate. hit rate 4.3% among 150,000; also: % is scaled to controls: 0 for no effect and ±100 for the full control effect
Target sequence (P15428 whole entry, looked up): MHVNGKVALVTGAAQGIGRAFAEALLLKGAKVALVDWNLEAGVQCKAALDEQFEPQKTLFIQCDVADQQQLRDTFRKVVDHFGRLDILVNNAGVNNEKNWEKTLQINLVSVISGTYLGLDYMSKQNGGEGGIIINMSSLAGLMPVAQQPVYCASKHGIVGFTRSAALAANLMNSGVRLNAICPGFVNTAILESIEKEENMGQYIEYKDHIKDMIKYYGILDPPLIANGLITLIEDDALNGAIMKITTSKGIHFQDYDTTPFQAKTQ
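NADH formation kinetics: reaction with 30 uM PGE2 and 1 mM NAD+ (final), 20 nM enzyme, Tris-HCl pH 8 with Tween 20, after 15 min compound preincubation at room temperature. Fluorescence change, last versus first of five reads.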
HTT aggregate = reduces HttQ103-GFP aggregates in PC12 cells; PC12 HttQ103-GFP aggregates, Acumen cytometry, 40 h; Potency, µM (series often up to 46.1 µM), inactives show top-dose activity change, negative = inhibition, actives largely listed as inhibitors; hit rate 1.1% among 220,000; active = well fitted curve in the direction sought with a large enough effect; inconclusive = small, poorly fitted or top-dose-only effect, or another doubt; inactive = no such curve, though single readings can be large; an effect the other way counts as inactive or inconclusive; also: % is scaled to controls: 0 for no effect and ±100 for the full control effect; nearly all actives have a fitted effect of over 60% in size
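Ecdysone-promoter PC12 model expressing HTT exon 1 Q103 fused to GFP, induced by tebufenozide at 100 nM final. Compounds titrated; aggregates sized 1–25 µm scored on a 488 nm laser cytometer.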
JMJD2E inh = inhibitors of human JMJD2E histone demethylase; JMJD2E catalytic domain, FDH-coupled NADH fluorescence (FDH is formaldehyde dehydrogenase); Potency, µM (titrated, usually from 57.1 µM), inactives show at the top dose activity change, negative = inhibition, hits mostly inhibitors; hit rate 1.6% among 230,000; AID 2147; B2RXH2;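 also: 0% = wells with enzyme and -100% = buffer wells without enzyme; nearly all actives have a fitted effect of over 50% in size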
HTT ATP protect = protects HTT-Q103 PC12 cells, measured by ATP; PC12 HTT-Q103 induced, cytoprotection, ATP luminescence, 40 h; Potency, µM (highest dose often 56.4 µM), without a hit: cytoprotection (ATP increase), hits mostly activators; hit rate 0.14% among 230,000; AID 1471; active = well fitted curve in the direction sought with a large enough effect; inconclusive = small, poorly fitted or top-dose-only effect, or another doubt; inactive = no such curve, though single readings can be large; an effect the other way counts as inactive or inconclusive; also: % of control where 0% means no effect; nearly all actives have a fitted effect of over 45% in size
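Compounds were screened for protection of PC12 cells against cell death after tebufenozide induction (100 nM final) of mutant Huntingtin exon 1 (Q103) fused to GFP.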
ALDH1A1 block = ALDH1A1 (human) enzyme inhibition; AID 1030; Potency, µM (series often up to 75.3 µM), for the others: at the top dose activity, negative = inhibition, usual class: inhibitors; P00352; hit rate 7.3% among 220,000; Purified ALDH1A1, NADH fluorescence, propionaldehyde substrate;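 also: plate controls were no enzyme wells and a reference inhibitor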
Target sequence (P00352 whole entry, looked up): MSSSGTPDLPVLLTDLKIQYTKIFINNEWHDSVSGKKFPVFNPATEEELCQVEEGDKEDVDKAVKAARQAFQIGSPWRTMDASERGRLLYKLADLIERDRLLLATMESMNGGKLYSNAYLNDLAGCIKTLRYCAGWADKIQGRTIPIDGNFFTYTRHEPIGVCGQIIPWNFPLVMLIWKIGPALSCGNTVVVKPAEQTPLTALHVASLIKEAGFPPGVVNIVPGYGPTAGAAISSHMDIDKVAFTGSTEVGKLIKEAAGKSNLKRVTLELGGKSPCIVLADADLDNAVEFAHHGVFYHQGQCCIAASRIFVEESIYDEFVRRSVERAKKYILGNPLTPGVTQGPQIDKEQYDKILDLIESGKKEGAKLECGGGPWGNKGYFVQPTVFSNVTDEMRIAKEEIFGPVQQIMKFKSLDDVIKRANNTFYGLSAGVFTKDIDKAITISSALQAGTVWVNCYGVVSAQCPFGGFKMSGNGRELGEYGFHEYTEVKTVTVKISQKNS
Lamin A splicing = changes lamin A minigene splicing in HeLa cells. HeLa LMNA splicing GFP/RFP minigene ratio, 48 h. Potency, µM (top dose mostly 46.1 µM), inactives show top-dose ratio change, negative = inhibition, usual class: inhibitors. hit rate 0.01% among 200,000. AID 1487; active = well fitted inhibition curve with a large enough effect in the signal ratio, with a control signal flat, not every such curve was filed as active; inconclusive = small, poorly fitted or top-dose-only effect, or effect the other way, or a change in a side signal; the % refers to the signal ratio; also: % is scaled to controls: 0 for no effect and ±100 for the full control effect
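Read-out is the ratio of GFP to DsRed2 object intensity, acquired by 488 nm laser-scanning cytometry on HeLa lamin A-EGFP minigene reporter cells. Compound incubation 48 hrs at 37 °C in Opti-MEM with 2% FBS; DMSO 0.5% final.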
Starred values were filed as active, the others as inactive; ? = inconclusive; / = not tested or not shown; ! = not confirmed by another sample; [ ] = dose if it differs, or a comment. Unless noted, calls follow the shape of the dose curve; as a rule, active = well fitted inhibition curve with a large enough effect (not every such curve was filed as active); inconclusive = small, poorly fitted or top-dose-only effect, or another doubt; inactive = no such curve, though single readings can be large or run the other way. Potency is read from the fitted curve at half-maximal effect.

SMILES	HPGD inh	HTT aggregate	JMJD2E inh	HTT ATP protect	ALDH1A1 block	Lamin A splicing
COc1ccc2c(c1)[C@]13CCCC[C@@H]1[C@H](C2)NCC3	/	/	/	27%[1.9 µM]	/	/
Oc1ccc(CCNCc2cc3c(cc2Br)OCO3)cc1	-23%	/	/	-26%[10 µM]	-1%[13.5 µM]	/
O[C@H](CN1CC1)[C@@H](O)CN1CC1	-1%	/	/	-3%[10 µM]	8%[13.5 µM]	/
CCCCCCCCOC(=O)c1ccccc1C(=O)OCCCCCCCC	-10%	-8%	/	-4%	25µM*	?
Cc1cccc(N2C(=O)NC(=O)/C(=C\c3ccc4c(c3)CCCN4Cc3ccccc3)C2=O)c1	7.1µM*	?	?	26%[10 µM]	0.18µM*	-6%
C/C=C/C=O	-4%	/	/	7%	-2%	/
CSC([N-]/N=C/c1cccc(C)n1)=[S]=[Cu].CS[C@H]([S-])[N-]/N=C/c1cccc(C)n1	/	/	/	-100%[10 µM]	/	/
O=C1NC(=O)C(=Cc2ccccc2Oc2ccc(F)cc2)C(=O)N1	/	-19%	-13%	7%	?	/
CNC(=O)Oc1ccc2c(c1)C(=O)c1ccccc1CO2	-23%	7%	-2%	0%	11µM*	-3%
N#CC1(c2ccccc2)CCN(C2CC(=O)N(c3ccc(F)cc3)C2=O)CC1 (stereo unspecified)	/	9%	-5%	-16%	32µM*	/
COc1ccc(/C=C2\C(=O)NC(=O)N(CCC3=CCCCC3)C2=O)c(OC)c1	20µM*	-4%	-3%	3%[10 µM]	0.32µM*	-9%
CN1C(=O)C(=Cc2ccccc2Oc2ccc(Cl)c(F)c2)C(=O)N(C)C1=O	11µM*	-8%	-1%	-15%	?	-1%
CCCCCC[C@H]1C(=O)O[C@H](C)[C@H](NC(=O)c2cccc(NC=O)c2O)C(=O)O[C@@H](C)[C@@H]1OC(=O)CC(C)C	?	/	?	-155%[1.9 µM]	?	/
O=C1NC(=O)C(=Cc2csc3ccccc23)C(=O)N1	/	8%[9.22 µM]	?	21%[10 µM]	10µM*	/
CC(C)(C)c1cc(C=C(C#N)C#N)cc(C(C)(C)C)c1O	?	/	19%	-76%	8.9µM*!	?
Cc1cc(OC(=O)c2ccco2)c2c3c(c(=O)oc2c1)CCC3	/	?	?	-23%	10µM*	?
CC(C)c1ccc(-n2c(O)c(/C=N/NC(=O)c3ccccc3O)c(=O)[nH]c2=S)cc1	/	16%[9.22 µM]	?	14%[10 µM]	/	/
N#CC(C#N)=Cc1ccc(-c2ccccc2)o1	-14%	25%	6%	?	?	?
N=C(N)n1cc(/C=N\N=C(N)N)cn1	-13%	/	/	-13%[10 µM]	-3%[13.5 µM]	/
O=C(O)C1Sc2[nH]c(=O)sc2C2c3cc(Cl)ccc3OC(=O)C12 (stereo unspecified)	?	0%	14µM*	0%[0.074 µM]	13µM*	0%
CC(=O)[C@@]1(O)CC[C@H]2C3CCC4=CC(=O)CC[C@]4(C)C3CC[C@@]21C (stereo partly specified)	-13%	/	8%	/	3%	?
CN(C)c1ccc(C=C(C#N)C#N)cc1	-5%	15%	7%	15%[1.9 µM]	28µM*	-14%
COc1ccc(C(c2ccc(OC)cc2)C(Cl)(Cl)Cl)cc1	-8%	/	-4%	-7%	14µM*!	-8%
NC(=S)/N=C/c1c(O)[nH]c(=O)[nH]c1=O	/	14%	?	-13%	-5%	-9%[46 µM]
Fc1ccc(C(OCCN2CCN(CCCc3ccccc3)CC2)c2ccc(F)cc2)cc1	-15%	25µM*	-1%	-99%	-18%	?
SMILES	HPGD inh	HTT aggregate	JMJD2E inh	HTT ATP protect	ALDH1A1 block	Lamin A splicing
COC(=O)C[C@]1(C(=O)OC)CN(C#N)N(c2ccc(Cl)cc2)C12c1ccccc1-c1ccccc12	-26%	5.6µM*	-2%	-97%[10 µM]	-4%	?
N#CC(c1ccc(O)cc1)N1CCCCC1 (stereo unspecified)	-17%	7%	-9%	5%	4.5µM*	4%
CCCCCCCCCc1ccc(O)cc1	-5%	/	?	-54%	100µM*	?
Cc1c(O)c(O)cc2c1CC=C1[C@]3(C)CC[C@]4(C)CC[C@@](C)(C(=O)O)CC4[C@]3(C)CC[C@]12C (stereo partly specified)	18µM*	/	4%	/	-5%	?
CCCN1CCC[C@H](c2cccc(C#N)c2)C1	/	/	/	2%[1.9 µM]	/	/
CCOC(=O)CSCCOc1ccc(C=C2C(=O)NC(=O)NC2=O)cc1OC	/	11%	?	-30%	13µM*	?
O=c1cc(-c2ccc(O)c(O)c2)oc2cc(O)cc(O)c12	11µM*!	-32%[9.22 µM]	13µM*	?	20µM*	?
CCn1cnc2c(Nc3cccc(Cl)c3)nc(N[C@@H]3CCCC[C@H]3N)nc21	/	/	/	-59%[1.9 µM]	/	/
CCC(=Nc1ccc(OC)cc1OC)c1c(O)[nH]c(=O)[nH]c1=O	25µM*	-13%	-7%	-17%	-4%	-2%
C[C@H]1C(=O)O[C@H]2CCN3CC=C(COC(=O)[C@](C)(O)[C@@]1(C)O)[C@H]23	/	/	/	-18%	/	/
c1ccc(-c2cc(-c3ccccc3)[n+](-c3ccccc3)c(-c3ccccc3)c2)cc1	/	4µM*	?	-75%[10 µM]	/	/
C=CCOc1c(Cl)cc(CNc2ccc3[nH]c(=O)[nH]c3c2)cc1OC	-11%	?	0%	/	1%	?
N[C@@H]1CCc2cc(O)c(O)cc2C1	/	/	/	9%[1.9 µM]	/	/
CCCCCCCCCCCC[N+](C)(C)CCOc1ccccc1	-6%	?	/	-219%	14µM*	?
COc1ccc(C(O)c2ccccc2OP(=O)(N(C)C)N(C)C)cc1 (stereo unspecified)	-2%	10%	5%	-33%[0.074 µM]	-1%	4%
CC(=O)O[C@H]1C[C@H]2CC[C@@H]3[C@@H](CC[C@]4(C)[C@H](OC(C)=O)[C@H]([N+]5(C)CCCCC5)C[C@@H]34)[C@]2(C)C[C@H]1[N+]1(C)CCCCC1	-4%	/	1%[25.5 µM]	-2%[40.3 µM]	-6%[20.9 µM]	-11%
CC(N=Cc1c(O)n(C2CC2)c(=S)[nH]c1=O)c1ccccc1 (stereo unspecified)	/	-6%[9.22 µM]	4%	-8%[10 µM]	/	/
C[C@](O)(CS(=O)(=O)c1ccc(F)cc1)C(=O)Nc1ccc(C#N)c(C(F)(F)F)c1	/	-3%	/	9%	/	/
Cc1cc(C=C2C(=O)NC(=S)NC2=O)c(C)n1-c1ccc2c(c1)OCO2	8.9µM*	-2%	7%	16%[10 µM]	2.8µM*	?
COc1cc(/C=C2\C(=O)NC(=O)N(c3ccc(C)cc3)C2=O)cc(OC)c1O	/	4%	?	16%	?	/
CCOC(=O)[C@@H]1[C@@H]2c3ccccc3-c3ccccc3[C@H]2C[C@H]1O	-8%	/	/	6%[10 µM]	14%[13.5 µM]	/
